High-throughput results deposited in PubChem BioAssay by several laboratories.
An excerpt weighted towards active compounds, which were near 2.1% of everything screened.
DUSP3 inh: VHR1 phosphatase inhibitors, primary screen, biochemical, absorbance, uHTS; Dual specificity protein phosphatase 3 (Homo sapiens), P51452; recombinant VHR phosphatase, pNPP absorbance; inhibition, % at 13.3 µM; 290,000 tested, 0.52% active; AID 1654, 2009; in the data active = inhibition above about 50%
PrPC TRFRET: inhibitors of human cell surface prion protein PrPC, primary screen, cell-based, TR-FRET. Major prion protein (Homo sapiens), P04156. AID 720596, 2013. 370,000 tested, 0.43% active. TR-FRET read-out. inhibition, % at 13.8 µM; in the data active = inhibition above about 24%; note: 0% = median of the test wells and 100% = reference compound wells
BJeLR viability: MLPCN primary cell-based screen for lethality selective to Ras in HRASV12 cells; inhibition, % (concentration not given with the values); AID 1554, 2009; BJeLR (HRASV12) viability, CellTiter-Glo ATP luminescence, 48 h; 300,000 tested, 0.17% active; in the data active = inhibition above about 50%; inconclusive = no clear call, values can overlap the other calls
MazF activator: activators of E. coli MazEF toxin-antitoxin RNase, primary screen, biochemical, fluorescence, uHTS. 350,000 tested, 0.32% active. FAM/BHQ RNA-DNA oligo cleavage fluorescence, 5 h. activation, % at 20 µM; in the data active = activation above about 50%
PfHsp40 rescue: rescue of yeast from PfHsp40 toxicity, primary screen, S. cerevisiae, ATP luminescence; S. cerevisiae expressing PfHsp40, growth rescue; growth rescue, % at 12.5 µM; 340,000 tested, 0.68% active; AID 504582, 2011; in the data active = growth rescue above about 28%, passing the limit was not always enough; inconclusive = no clear call, values can overlap the other calls;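 note: yeast W303a lacking pdr1 and pdr3 grown in galactose medium; growth measured after three days at 30 °C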
PrP 5UTR inh: inhibition of PrP 5' UTR reporter expression. cell-based PrP 5' UTR mRNA reporter, plate reader. inhibition, % (test concentration not listed). 340,000 tested, 0.35% active. AID 488862, 2010; in the data active = inhibition above about 52%; note: 0 = median of the neutral control wells
PrPC confirm: confirmation of inhibitors of cell surface human prion protein, confirmation, cell-based, TR-FRET; shares compounds with PrPC TRFRET; cell surface PrPC level; inhibition, % at 13.8 µM; 1,500 tested, 65% active; in the data active = inhibition above about 25%
LD9 tox: cytotoxicity in LD9 cells, cytotoxicity control for cell surface PrPc inhibitor project, cell-based, luminescence, high throughput | AID 743201, 2013 | shares compounds with PrPC TRFRET | inhibition, % at 13.8 µM | luminescence viability | 1,500 tested, 29% active; in the data active = inhibition above about 9.5%
Starred values were filed as active, the others as inactive; ? = inconclusive; nt = no result shown.

SMILES	DUSP3 inh	PrPC TRFRET	BJeLR viability	MazF activator	PfHsp40 rescue	PrP 5UTR inh	PrPC confirm	LD9 tox
CN(C)c1ccc(C=c2c3ccccc3n3c2cc(-c2ccccc2)[n+]3C)cc1	nt	-1	nt	-29	7	-17	nt	nt
CC(=O)Nc1ccc(NC(=O)C2CCCN2C(=O)NCc2ccccc2)cc1 (configuration not stated)	44	1	-4	-2	0	-7	nt	nt
Cc1ccc(C=C2C=C(c3ccccc3)OC2=O)cc1	nt	9	nt	-23	nt	nt	nt	nt
Cc1cc2ccccc2n1CCNC(=O)Cc1ccccc1	2	27*	5	-27	-1	-8	14	-4
COC(=O)C1CCN(C(=O)c2cc(-c3ccc(Cl)s3)nc3ccccc23)CC1	nt	36*	nt	3	3	-1	33*	27*
COCCNc1nnc(SCC(=O)c2c[nH]c3ccccc23)s1	-4	7	12	11	0	-4	nt	nt
Cc1cc(=O)[nH]c(N=N/C(=N/Nc2ccc(O)cc2)c2ccccc2)n1	-25	1	14	-5	0	-30	nt	nt
CCOc1ccccc1NC(=O)Nc1ccc(Cl)cc1	42	26*	1	15	1	-1	13	0
CCc1ccccc1Nc1nn2c(=O)c3ccc(C(=O)NCc4ccccn4)cc3nc2s1	34	38*	-12	7	0	-3	25*	-7
O=C(N/N=C/c1cccc(O)c1)c1ccc(NC(=O)C2CCCCC2)cc1	1	1	0	7	0	-5	nt	nt
Cc1nc2ccccc2c(=O)n1/N=C/c1c(O)ccc2ccccc12	16	1	0	12	nt	-12	nt	nt
O=C(Nc1ccc(N2CCOCC2)cc1)c1ccc([N+](=O)[O-])o1	20	8	-11	-7	9	-16	nt	nt
COc1ccc2sc3ccccc3c(=O)c2c1OC	27	29*	2	4	1	-35	38*	-7
CCOC1=C2CN(S(=O)(=O)c3ccc(C)cc3)[C@@H](c3cccs3)C[C@H]2[C@H]2C(=O)N(c3ccccc3)C(=O)[C@H]2C1	nt	1	nt	nt	nt	nt	nt	nt
CCc1nc2ccc(C(=O)Nc3cccc(OCC(=O)N(C)C)c3)cn2c1N(CC)CCOC	nt	10	nt	nt	nt	nt	nt	nt
COc1cc(NC(=O)C2CCCN(S(=O)(=O)c3ccc4c(c3)CCCN4C(C)=O)C2)cc(OC)c1 (configuration not stated)	-9	41*	-3	-7	-2	1	28*	-1
Cn1c(=O)cc(OCCCC(=O)Nc2cc(-c3cn[nH]c3)ccn2)c2ccccc21	nt	35*	nt	nt	nt	nt	41*	24*
CSCCC(C(=O)NCc1ccccc1)n1c(Cc2cc(F)cc(F)c2)nc2ccccc21 (configuration not stated)	nt	6	nt	nt	nt	nt	nt	nt
Cc1c(N(C)S(=O)(=O)c2cc(C(=O)NCC3CCCO3)ccc2Cl)c(=O)n(-c2ccccc2)n1C (configuration not stated)	nt	2	0	1	1	-5	nt	nt
O=C(NCc1ccccc1Cl)C1CCC(CNS(=O)(=O)c2cccc3cccnc23)CC1 (configuration not stated)	nt	39*	nt	nt	nt	nt	50*	1
CCOC(=O)c1c(C)[nH]c(C(=O)C(C)OC(=O)c2cccc(OCc3c(C)noc3C)c2)c1C (configuration not stated)	6	38*	-2	2	1	-10	26*	5
COc1ccc(-c2csc(NC(=O)c3ccccc3NS(=O)(=O)c3ccc(F)c(F)c3)n2)cc1	5	32*	16	6	9	-35	44*	38*
COCc1c(C(=O)N2CCc3ccccc32)oc2ccccc12	7	26*	3	11	-1	-15	3	-4
CCOC(=O)[C@@]12CCCC3=C1N(CCC3)C(=O)[C@H]2CC(=O)NCc1ccc(C)o1	nt	-1	nt	nt	nt	nt	nt	nt
Cc1cc(C)cc(CC(Cc2nc3ccccc3[nH]2)c2nc3ccccc3[nH]2)c1 (configuration not stated)	-2	28*	-1	-23	0	-5	30*	1
SMILES	DUSP3 inh	PrPC TRFRET	BJeLR viability	MazF activator	PfHsp40 rescue	PrP 5UTR inh	PrPC confirm	LD9 tox
C/C(=N\NC(=O)c1c(Cl)c(C)nn1C)c1ccc(NC(=O)C2CCC2)cc1	33	1	22	5	-1	23	nt	nt
COc1ccc2c(C)c(C(=O)O)oc2c1	14	28*	-18	0	1	-23	30*	-1
Nc1nc(=O)n(C2OC(CO)C(O)C2O)cc1F (configuration not stated)	nt	-1	nt	nt	nt	nt	nt	nt
NC(=O)c1ncn([C@@H]2O[C@H](CNCc3cccn3-c3ccncc3)[C@@H](O)[C@H]2O)n1	nt	3	nt	0	-1	-8	nt	nt
Cc1[nH]n(-c2ccccc2)c(=O)c1C(=O)c1ccccc1	0	-3	7	-1	1	-13	nt	nt
O=C1NC[C@@H](Cc2ccc(O)cc2)N(CCc2cc(C(F)(F)F)cc(C(F)(F)F)c2)C1=O	nt	5	nt	nt	nt	nt	nt	nt
COc1ccc(Oc2cnn(-c3ccccc3)c(=O)c2Br)cc1	1	27*	-1	8	2	-16	36*	-5
C=CCn1c(=O)c2ccccc2n2c(SCC(N)=O)nnc12	9	36*	1	11	-1	-17	35*	2
COc1ccc(NC(=O)C(Cl)=C(Cl)Cl)cn1	9	6	1	-6	1	-2	nt	nt
COc1ccc(CC2C(=O)NC(C)C(=O)N(C)C3Cc4ccc(cc4)Oc4cc(ccc4O)CC(C(=O)NC(C)C(=O)NC(C)C(=O)N2C)N(C)C3=O)cc1 (configuration not stated)	nt	83*	nt	14	-2	49	90*	34*
CC(=O)Nc1sc2c(c1-c1nc3ccccc3s1)CN(C(C)C)CC2	nt	38*	nt	-237	-1	31	10	26*
CC(C)c1ccc(NC(=O)C2CCCN(S(=O)(=O)c3ccc4c(c3)C(C)(C)C(=O)N4C)C2)cc1 (configuration not stated)	21	79*	11	0	-1	-3	73*	-2
CCCN1CCC(=O)N([C@H](CSc2ccc(Br)cc2)c2ccccc2)CC1	-12	1	3	1	-1	-29	nt	nt
O=C(NN=Cc1ccc(O)cc1)c1ccccc1NS(=O)(=O)c1cccs1	nt	-1	nt	8	-1	-20	nt	nt
O=C(Nc1ccc2c(c1)OCO2)c1cc(C2CCCN(C(=O)C3CCCCC3)C2)on1 (configuration not stated)	nt	33*	nt	nt	nt	nt	24	-4
